RORgamma inh = qHTS for inhibitors of ROR gamma transcriptional activity | Nuclear receptor ROR-gamma (Mus musculus), P51450 | Drosophila S2 Gal4-RORgamma UAS-luciferase reporter, 20 h | Potency, µM (top dose mostly 53.6 µM), without a hit: top-dose activity change, negative = inhibition, most hits filed as inhibitors | 310,000 tested, 5.4% active; further: potency means the concentration at half of the fitted maximal effect; nearly all actives have a fitted effect of over 60% in size
Target sequence (P51450 whole entry, looked up, the tested form may be a part): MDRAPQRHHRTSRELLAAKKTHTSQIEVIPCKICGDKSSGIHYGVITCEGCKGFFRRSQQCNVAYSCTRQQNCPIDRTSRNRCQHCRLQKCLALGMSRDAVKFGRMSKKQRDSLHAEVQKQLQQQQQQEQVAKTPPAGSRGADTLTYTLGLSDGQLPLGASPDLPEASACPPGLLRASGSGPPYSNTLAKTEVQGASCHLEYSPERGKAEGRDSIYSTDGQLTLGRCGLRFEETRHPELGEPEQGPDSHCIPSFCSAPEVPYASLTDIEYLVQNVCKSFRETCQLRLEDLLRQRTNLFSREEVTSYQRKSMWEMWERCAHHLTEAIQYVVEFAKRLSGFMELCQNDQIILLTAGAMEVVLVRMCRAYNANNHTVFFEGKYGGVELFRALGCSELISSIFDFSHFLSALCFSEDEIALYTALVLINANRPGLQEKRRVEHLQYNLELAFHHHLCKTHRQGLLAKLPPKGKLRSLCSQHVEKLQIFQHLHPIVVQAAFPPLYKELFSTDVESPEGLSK
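Luciferase reporter read in Schneider cells carrying Gal4-RORγ (mouse) and UAS-Photinus luciferase; cells given compound 1 h before 700 uM copper sulfate induction, then incubated 20 h at ambient temperature.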
VP16 counter = VP16 counterscreen qHTS for inhibitors of ROR gamma transcriptional activity. Potency, µM (doses to about 53.6 µM), for the others: at the highest dose activity, negative = inhibition, most hits filed as inhibitors. 310,000 tested, 3.5% active. Drosophila S2 Gal4-VP16 UAS-luciferase, luminescence, 20 h. AID 2546, 2010;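 further: Gal4-VP16 expression switched on by copper sulfate through the metallothionein promoter; potency means the concentration at half of the fitted maximal effect; nearly all actives have a fitted effect of over 50% in size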
DT40 TDP1 no CPT = qHTS for Inhibitors of human tyrosyl-DNA phosphodiesterase 1 (TDP1): qHTS in cells in absence of CPT. DT40 Tdp1-/- hTDP1 cells, no CPT, ATP luminescence, 48 h. AID 686978, 2013. 420,000 tested, 15% active. Potency, µM (series often up to 46.2 µM), for the others: at the highest dose activity change, negative = growth inhibition, usual class: inhibitors; further: potency means the concentration at half of the fitted maximal effect; nearly all actives have a fitted effect of over 55% in size
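Stably hTDP1-transfected Tdp1-null chicken DT40 cells were treated with library compounds minus camptothecin and grown for at least 48 hr at 37 °C, after which cellular ATP was quantified by luminescence.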
IL-1B inflam inh = qHTS for Inhibitors of Inflammasome Signaling: IL-1-beta AlphaLISA Primary Screen; THP-1 LPS/ATP IL-1B secretion, AlphaLISA, 16 h; active compounds read low; activity change, % at 57.5 µM; 360,000 tested, 4.7% active; AID 743279, 2014; in the data active means activity change below about -50%; inconclusive means mostly about -30% to -49%
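Secreted IL-1B measured by AlphaLISA bead assay after 16 h compound exposure of THP-1 cells; compounds (final up to 57.5 uM) added 1 h before LPS (250 ng/mL) and ATP (1.25 mM) stimulation; lower signal means less secretion.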
TDP1 cell CPT = qHTS for Inhibitors of human tyrosyl-DNA phosphodiesterase 1 (TDP1): qHTS in cells in presence of CPT. chicken DT40 Tdp1-/-;hTDP1 cells + 20 nM CPT, ATP luminescence, 48 h. Potency, µM (top dose mostly 46.2 µM), for the others: at the highest dose activity change, negative = growth inhibition, usual class: inhibitors. 420,000 tested, 12% active. AID 686979, 2013; further: potency means the concentration at half of the fitted maximal effect; nearly all actives have a fitted effect of over 55% in size
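Chicken DT40 Tdp1-/- cells complemented with human TDP1, 400 cells/well, exposed to compounds plus 20 nM camptothecin for at least 48 h at 37 C; viability read as ATP content by CellTiter-Glo luminescence.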
LDHA block = qHTS assay for inhibitors of human lactate dehydrogenase; purified LDHA, NADH/diaphorase-resazurin fluorescence; active compounds read low; 480,000 tested, 0.15% active; AID 1347041, 2019; activity change, % (values are at about 110 or 230 µM); in the data active means activity change below about -30%; inconclusive means mostly about -25% to -30%;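 further: plate controls were DMSO wells for no effect and wells without enzyme for full effect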
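Resorufin fluorescence (ex540/em590), read at 0 and 20 min after diaphorase/resazurin addition, reports the NADH left after a 5 min room-temperature reaction of 2 nM human LDH5 with 0.06 mM NADH and 0.2 mM pyruvate.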
* = called active by the depositor; u = inconclusive; x = no result shown. In the library only some 18% were active in any assay of this set; here they are far more common. Unless noted, the call rests on the fitted dose curve; in most records, active means well fitted curve in the direction sought with a large enough effect; inconclusive means small, poorly fitted or top-dose-only effect, or another doubt; inactive means no such curve, though single readings can be large; an effect the other way counts as inactive or inconclusive. Unless noted, on the % scale 0 is the no-effect control and ±100 the full control effect.

SMILES	RORgamma inh	VP16 counter	DT40 TDP1 no CPT	IL-1B inflam inh	TDP1 cell CPT	LDHA block
CCOC(=O)C(NC(=O)[C@@H](NC(=O)c1ccc(Cl)cc1Cl)C(C)C)C(=O)OCC	x	x	x	x	x	2
N#C/C(=C1/SC[C@@H](c2ccc(Cl)cc2Cl)S1)n1ccnc1	x	x	6µM*	x	4.7µM*	x
Cc1ccccc1CC(=O)Nc1ccc2c(c1)c(=O)n(C)n2-c1cccs1	x	x	3.3µM*	0	u	0
Cc1cccc(Oc2cnn(-c3ccc(C(F)(F)F)cn3)c(=O)c2Cl)c1C	x	x	x	x	x	1
CCCCN1CCCc2cc(CN(CCCN3CCOCC3)C(=O)Nc3ccc(CC)cc3)ccc21	x	x	21µM*	x	u	0
COc1cccc(-c2nc(-c3ccccn3)no2)c1	u	4.5µM*	u	17	u	-11
Cc1nc(C)c(CC(=O)Nc2nnc(C3CC3)s2)c(=O)[nH]1	x	x	x	x	x	0
O=C(NC1CCCC1)C(c1ccccn1)N(C(=O)c1csnn1)C1CCCCC1 (configuration not stated)	49%	-3%	u	37	21µM*	-9
CN1CCN(S(=O)(=O)c2ccc(NC(=S)NC(=O)C3CCC3)cc2)CC1	-6%	-2%	u	15	-17%	0
Cn1c(SCc2ccccc2)nc2c1c(=O)[nH]c(=O)n2C	-13%	5%	-1%	26	-17%	1
COc1ccc(CC(=O)Nc2c(C(=O)N3CCC(N4CCCCC4)CC3)oc3ccccc23)cc1	x	x	x	x	x	-4
O=C1OCC/C1=C\c1ccc2c(c1)OCO2	3%	27%	-25%	-8	9%	-7
Cc1cc(C)n(-c2nnc3n2N=C(c2c[nH]c4ccccc24)CS3)n1	-7%	-2%	15µM*	-10	21µM*	-5
CN(C)C(=O)C1CN(C(=O)c2nn(Cc3ccccc3)c(=O)c3ccccc23)c2ccccc2O1 (configuration not stated)	x	x	x	x	x	-3
Cc1cc(NC(=O)c2ccc(F)cc2)n(-c2ccccn2)n1	2%	-3%	u	-68*	u	-1
CCc1ccc(N2C=C(C(=O)OC)C(c3ccccc3F)C(C#N)=C2N)cc1 (configuration not stated)	x	x	23µM*	-21	u	-3
OC(c1nc2ccccc2s1)(c1nc2ccccc2s1)C(F)(F)F	x	x	x	x	x	2
Cc1[nH]c2ccc(C(=O)N3CCC(C(=O)N4CCCC4)CC3)cc2c1C	x	x	x	x	x	-3
Cc1ccc(S(=O)(=O)c2nc(-c3cccs3)oc2SC(C)c2ccccc2)cc1 (configuration not stated)	x	x	u	x	u	0
O=C(/C=C/c1ccc(Br)cc1)c1cccc(O)c1	x	x	x	x	x	12
COC(=O)c1ccc(CSc2ccc3nnc(-c4ccccn4)n3n2)o1	11µM*	u	u	10	-13%	-5
COc1ccc(N2C(=O)CC(C#N)=C2N)cc1	u	3%	0%	14	11%	-5
CCOc1ccc(NC(=O)N2CCC(N(C)C(C)C)CC2)cc1	x	x	x	x	x	21
Cc1nc2ccccc2c(C)c1CC(=O)NCCCc1[nH]nc(N)c1C#N	x	x	x	x	x	-2
Cc1ccc2c(c1)c(=O)c1c3n2CCN(C(=O)CCl)C3CC1 (configuration not stated)	4%	-22%	16µM*	-15	26µM*	19
CCNC(=S)NNc1nnc(-c2ccccc2)c(-c2ccccc2)n1	13µM*	u	-23%	-4	-28%	-9
